Laboratory results taken from the supplement of paper PMC6897291.
Counter-ions that a name gives are not always drawn.

How the values were obtained:
[1] = tested on: U-2932; assay: growth inhibition by drug alone (1 - RLU/untreated control) (fraction); higher = stronger inhibition; settings: 177Lu-lilotomab satetraxetan 0 ug/ml
Outline: (§1)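 Growth inhibition was calculated from RealTime-Glo RLU against untreated no-drug wells. Values equal 1 − RLU/mean of 48 untreated no-drug wells per plate, read daily from day 3 after 1 h at 37°C. RIVA and U-2932 cells, with or without 18 h pretreatment by a radiolabelled anti-CD37 antibody conjugate (~600 MBq/mg; 0.5 µg/ml RIVA, 1 µg/ml U-2932), were washed and plated at 3,000 cells/well on compound-printed plates at 10/100 nM (RIVA) or 10/1,000 nM (U-2932).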

[2] = tested on: RIVA; assay: as above; settings: 177Lu-lilotomab satetraxetan 0 ug/ml
Outline: as §1

[3] = tested on: U-2932; assay: growth inhibition by drug plus 177Lu-lilotomab satetraxetan (1 - RLU/untreated control) (fraction); higher = stronger inhibition; settings: 177Lu-lilotomab satetraxetan 1 ug/ml
Outline: as §1

[4] = tested on: RIVA; assay: as above; settings: 177Lu-lilotomab satetraxetan 0.5 ug/ml
Outline: as §1

Row | SMILES | growth inhibition by drug alone ([1]; 10 nM, time (day): 3) | growth inhibition by drug alone ([1]; 10 nM, time (day): 4) | growth inhibition by drug alone ([1]; 10 nM, time (day): 5) | growth inhibition by drug alone ([1]; 10 nM, time (day): 6) | growth inhibition by drug alone ([1]; 1000 nM, time (day): 3) | growth inhibition by drug alone ([1]; 1000 nM, time (day): 4) | growth inhibition by drug alone ([1]; 1000 nM, time (day): 5) | growth inhibition by drug alone ([1]; 1000 nM, time (day): 6) | growth inhibition by drug alone ([2]; 10 nM, time (day): 3) | growth inhibition by drug alone ([2]; 10 nM, time (day): 4) | growth inhibition by drug alone ([2]; 10 nM, time (day): 5) | growth inhibition by drug alone ([2]; 10 nM, time (day): 6) | growth inhibition by drug alone ([2]; 100 nM, time (day): 3) | growth inhibition by drug alone ([2]; 100 nM, time (day): 4) | growth inhibition by drug alone ([2]; 100 nM, time (day): 5) | growth inhibition by drug alone ([2]; 100 nM, time (day): 6) | growth inhibition by drug plus 177Lu-lilotomab satetraxetan ([3]; 10 nM, time (day): 3) | growth inhibition by drug plus 177Lu-lilotomab satetraxetan ([3]; 10 nM, time (day): 4) | growth inhibition by drug plus 177Lu-lilotomab satetraxetan ([3]; 10 nM, time (day): 5) | growth inhibition by drug plus 177Lu-lilotomab satetraxetan ([3]; 10 nM, time (day): 6) | growth inhibition by drug plus 177Lu-lilotomab satetraxetan ([3]; 1000 nM, time (day): 3) | growth inhibition by drug plus 177Lu-lilotomab satetraxetan ([3]; 1000 nM, time (day): 4) | growth inhibition by drug plus 177Lu-lilotomab satetraxetan ([3]; 1000 nM, time (day): 5) | growth inhibition by drug plus 177Lu-lilotomab satetraxetan ([3]; 1000 nM, time (day): 6) | growth inhibition by drug plus 177Lu-lilotomab satetraxetan ([4]; 10 nM, time (day): 3) | growth inhibition by drug plus 177Lu-lilotomab satetraxetan ([4]; 10 nM, time (day): 4) | growth inhibition by drug plus 177Lu-lilotomab satetraxetan ([4]; 10 nM, time (day): 5) | growth inhibition by drug plus 177Lu-lilotomab satetraxetan ([4]; 10 nM, time (day): 6) | growth inhibition by drug plus 177Lu-lilotomab satetraxetan ([4]; 100 nM, time (day): 3) | growth inhibition by drug plus 177Lu-lilotomab satetraxetan ([4]; 100 nM, time (day): 4) | growth inhibition by drug plus 177Lu-lilotomab satetraxetan ([4]; 100 nM, time (day): 5) | growth inhibition by drug plus 177Lu-lilotomab satetraxetan ([4]; 100 nM, time (day): 6)
1 | CN(Cc1cnc2nc(N)nc(N)c2n1)c1ccc(C(=O)N[C@@H](CCC(=O)O)C(=O)O)cc1 [Abitrexate (Methotrexate)] | -0.0461 | -0.0435 | -0.0522 | -0.0907 | 0.866 | 0.93 | 0.956 | 0.968 | -0.206 | -0.255 | -0.282 | -0.39 | -0.038 | -0.184 | -0.173 | -0.287 | -0.123 | -0.083 | -0.0233 | 0.0372 | 0.851 | 0.924 | 0.957 | 0.972 | 0.364 | 0.489 | 0.508 | 0.521 | 0.452 | 0.49 | 0.483 | 0.457
2 | Cn1cnc([N+](=O)[O-])c1Sc1ncnc2[nH]cnc12 [Azathioprine (Azasan, Imuran)] | 0.0201 | -0.00369 | 0.00367 | 0.0444 | 0.0785 | 0.0404 | 0.00445 | 0.131 | -0.0287 | -0.0923 | -0.12 | -0.24 | -0.168 | -0.224 | -0.259 | -0.337 | 0.00188 | 0.0643 | 0.101 | 0.167 | 0.0755 | 0.0766 | 0.124 | 0.326 | 0.505 | 0.533 | 0.565 | 0.573 | 0.444 | 0.518 | 0.521 | 0.529
3 | CN1CCN(CCOc2cc(OC3CCOCC3)c3c(Nc4c(Cl)ccc5c4OCO5)ncnc3c2)CC1 [Saracatinib (AZD0530)] | 0.0465 | 0.00941 | -0.0204 | -0.381 | -0.139 | -0.146 | -0.173 | -0.33 | -0.108 | -0.164 | -0.326 | -0.893 | -0.52 | -0.418 | -0.423 | -0.554 | -0.0675 | -0.00671 | 0.0506 | 0.0536 | -0.174 | -0.108 | -0.0137 | 0.1 | 0.366 | 0.494 | 0.508 | 0.537 | 0.458 | 0.536 | 0.549 | 0.544
4 | N#CC(c1ccnc(NCCc2cccnc2)n1)c1nc2ccccc2s1 (centres undefined) [JNK Inhibitor V] | -0.0956 | -0.056 | -0.0395 | 0.0624 | -0.154 | -0.122 | -0.116 | -0.143 | -0.285 | -0.269 | -0.297 | -0.462 | -0.33 | -0.412 | -0.338 | -0.441 | -0.113 | -0.0825 | -0.0367 | 0.103 | -0.0869 | -0.00408 | 0.0113 | 0.0923 | 0.255 | 0.419 | 0.467 | 0.481 | 0.265 | 0.376 | 0.381 | 0.353
5 | O=C(O)CCCc1ccccc1 [4-Phenylbutyrate] | 0.0701 | 0.0509 | 0.00363 | -0.192 | 0.0343 | 0.0446 | -0.0113 | -0.154 | -0.0798 | -0.0476 | -0.148 | -0.516 | -0.401 | -0.277 | -0.308 | -0.483 | 0.0355 | 0.105 | 0.141 | 0.163 | 0.0377 | 0.0642 | 0.124 | 0.195 | 0.43 | 0.538 | 0.547 | 0.56 | 0.419 | 0.5 | 0.507 | 0.511
6 | O=c1c(O)c(-c2ccc(O)c(O)c2)oc2cc(O)cc(O)c12 [Quercetin (Sophoretin)] | 0.129 | 0.074 | -0.0824 | -0.0972 | 0.0543 | 0.0523 | 0.0143 | -0.101 | -0.0527 | -0.036 | -0.117 | -0.426 | -0.494 | -0.296 | -0.357 | -0.683 | 0.0451 | 0.0897 | 0.166 | 0.21 | 0.0503 | 0.0821 | 0.135 | 0.211 | 0.546 | 0.61 | 0.613 | 0.619 | 0.346 | 0.469 | 0.48 | 0.508
7 | Clc1ccc(Nc2nnc(Cc3ccncc3)c3ccccc23)cc1 [Vatalanib dihydrochloride (PTK787)] | 0.0493 | 0.0329 | -0.0325 | -0.0722 | 0.00749 | 0.0478 | -0.0105 | -0.12 | -0.0393 | -0.0522 | -0.084 | -0.232 | -0.0903 | -0.0658 | -0.0924 | -0.165 | -0.0142 | 0.0115 | 0.0124 | 0.0638 | -0.0725 | 0.0231 | -0.00359 | -0.0503 | 0.334 | 0.509 | 0.527 | 0.534 | 0.328 | 0.442 | 0.439 | 0.426
8 | Cc1ccc(C(=O)N(CCCN)[C@@H](c2oc3cc(Cl)ccc3c(=O)c2Cc2ccccc2)C(C)C)cc1 | 0.962 | 0.968 | 0.974 | 0.977 | 0.962 | 0.97 | 0.976 | 0.98 | 0.945 | 0.955 | 0.965 | 0.967 | 0.918 | 0.938 | 0.95 | 0.957 | 0.964 | 0.974 | 0.981 | 0.984 | 0.968 | 0.976 | 0.982 | 0.985 | 0.963 | 0.976 | 0.981 | 0.985 | 0.953 | 0.973 | – | –
